# Measurements reported in PubChem BioAssay.
# A number with no mark means an inactive call.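 Rule for the calls: active = NADPH fluorescence slope more negative than the mean of all samples by about 3 SD, 99.7% confidence; inactive = the rest.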
# Biological target: Voltage-gated potassium channel subunit beta-2 (Rattus norvegicus) (UniProt P62483)
# Test: enhancers of rat Kvbeta2 NADPH turnover – biochemical, NADPH fluorescence, primary screen (AID 623);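 note: fluorescence intensity change per second fitted from 20 to 320 s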
# Conditions: Recombinant KvBeta, NADPH fluorescence decrease slope, 10 min; at 10 µM; hits give low values
# Voltage-gated potassium channel subunit beta-2 (Rattus norvegicus), sequence (P62483 whole entry, looked up): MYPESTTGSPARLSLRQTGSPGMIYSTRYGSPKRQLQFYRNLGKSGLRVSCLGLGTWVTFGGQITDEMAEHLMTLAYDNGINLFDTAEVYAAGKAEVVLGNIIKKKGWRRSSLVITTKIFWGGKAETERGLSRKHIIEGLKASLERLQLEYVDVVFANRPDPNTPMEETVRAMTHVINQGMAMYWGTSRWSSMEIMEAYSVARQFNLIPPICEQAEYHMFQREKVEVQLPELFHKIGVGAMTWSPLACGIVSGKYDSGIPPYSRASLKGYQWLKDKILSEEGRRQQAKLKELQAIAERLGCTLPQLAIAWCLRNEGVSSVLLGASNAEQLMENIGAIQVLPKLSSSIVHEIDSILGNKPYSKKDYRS
row,SMILES,NADPH fluorescence slope
1,COc1ccc(OC)c(NC(=O)CSc2nnc(-c3ccco3)n2-c2ccccc2)c1,-3.5e-05
2,C#CCSc1nc(-c2cccs2)ccc1C#N,5.7e-06
3,O=C1c2oc3ccccc3c(=O)c2C(c2cccnc2)N1Cc1ccco1 (stereo not given),-3.2e-05
4,Cc1ccc(C(=O)Nc2c(C(=O)N3CCOCC3)cnn2-c2ccccc2)cc1,-3.7e-05
5,C#CCOC(=O)C1C2C=CC(C2)C1C(=O)O (stereo not given),-6.5e-05
6,O=C(NC1CCCCCCC1)C1CCN(c2nc3ccccc3o2)CC1,8.8e-06
7,COC(=O)c1[nH]c2ccc(C)cc2c1NC(=O)CN1CCC(C)CC1,-5.5e-05
8,Cc1cc(C)nc(SCc2nnc(SCC(=O)Nc3ncc(C)s3)n2Cc2ccco2)n1,-6.9e-05
9,O=C(c1ccc(S(=O)(=O)N2CCC(c3nc4ccccc4s3)CC2)cc1)N1CCOCC1,-9.6e-07
10,CCCCCc1nnc(NC(=O)Cc2cccs2)s1,-5.9e-05
11,COc1ccc(N=C2C(=O)Nc3ccccc32)cc1,-1.5e-06
12,O=C(O)CCc1ccc(-c2ccc(F)cc2)n1CCC(=O)O,-5.7e-05
13,COC(=O)c1ccccc1NC(=O)c1cnc2sccn2c1=O,-5.8e-05
14,COc1ccc(Cl)c(NC(=O)NCCN2CCN(c3ccccc3)CC2)c1,-1.7e-05
15,COc1cccc(NC(=O)N(CCCN2CCOCC2)C(C)c2cc3cccc(OC)c3o2)c1 (stereo not given),-6.3e-05
16,CC(C)(C)NC(=O)CN(Cc1cccs1)C(=O)c1csnn1,-4.2e-05
17,O=C(CSc1nnc(-c2ccccn2)n1Cc1ccccc1)N1CCCC1,-6.5e-05
18,Cc1[nH]nc(-c2ccc(O)c(C)c2O)c1-c1cnn(-c2ccccc2)c1,-2.4e-05
19,O=C(CN1CCSCC1)N1CCc2[nH]c3ccc(Br)cc3c2C1,-5.2e-05
20,COc1ccccc1C1N(c2ccc(F)cc2)C(=O)C2CCCN21 (stereo not given),-7.5e-05

row,SMILES,NADPH fluorescence slope
1,Cc1cc(N2C(=O)CC(N3CCN(c4ccc(C(=O)c5cccs5)cc4)CC3)C2=O)no1 (stereo not given),-4.4e-05
2,CC(C)(C)NC(=O)C(Cc1ccccc1)NS(=O)(=O)c1cccc2nsnc12 (stereo not given),1.1e-05
3,COc1ccc(N2C(=O)c3cccc4cccc(c34)C2=O)nn1,-2.8e-05
4,O=C(CSc1ccccc1C(=O)NCCCN1CCCC1=O)NCc1ccco1,-4.3e-05
5,Cc1ccc(OCC(O)Cn2c(NCCc3ccccc3)nc3c2c(=O)[nH]c(=O)n3C)cc1 (stereo not given),5.3e-06
6,CC1CCCC(C)N1CCNC(=O)C1CCN(S(=O)(=O)N2CCCCC2)CC1 (stereo not given),1.9e-05
7,Cc1nc2ncnn2c(N2CCC(C(=O)NCC3CCCO3)CC2)c1Cc1ccccc1 (stereo not given),-2.8e-05
8,COc1ccc(NC(=O)Nc2ccc(N3CCCC3=O)cc2)cc1OC,-3.2e-05
9,CC(NC(=O)NC12CC3CC(CC(C3)C1)C2)C1CCCO1 (stereo not given),-2.2e-05
10,COc1ccc(N2CCN(C(=O)CSc3ccccc3)CC2)cc1,-5.3e-05
11,COC(=O)c1cccc(NC(=O)CN2CCN(Cc3ccccc3)CC2)c1,-9.8e-07
12,O=C(Nc1ccc(-c2nc3ncccc3o2)cc1)c1ccc(Br)o1,-3.3e-06
13,COc1ccc(S(=O)(=O)Nc2ccc(Cl)cn2)c(C)c1C,-4.6e-05
14,COc1cccc(NC(=O)N2CCCC2C(=O)Nc2ccc3c(c2)OCO3)c1 (stereo not given),-6.1e-05
15,O=C(CSc1nc2ccccc2c(=O)n1Cc1ccco1)NCc1ccccc1,-4.9e-05
16,O=C(NC1CCCC1)C(NS(=O)(=O)c1cccc2nsnc12)c1ccccc1 (stereo not given),1.1e-05
17,CCOC(=O)c1sc(NC(=O)CSc2ncn(-c3ccccc3)n2)nc1C,2.2e-05
18,COC(=O)Nc1ccc(S(=O)(=O)N2CCCCCC2)cc1,1.2e-05
19,Cc1cc(C)n2nc(SCC(=O)N(C)Cc3ccccc3)nc2n1,-6.2e-06
20,O=C(CSc1nnc(Cc2ccccc2)n1-c1cccc(Cl)c1)N1CCOCC1,-4.5e-05
